The values that follow come from the supplement of paper PMC13380429.

Structures are written as SMILES. Values without a mark were called inactive.

This assay deals with Vero E6 infected with SARS-CoV-2. Kind of assay: inhibition of SARS-CoV-2 cytopathic effect; higher = more antiviral protection, active = above 15. Conditions: 48 h. Background: Protection from cytopathic effect is a common read-out in antiviral testing.

As to `COc1ccc2nc3ccc(Cl)cc3c(SCCCN)c2c1`, the “inhibition of SARS-CoV-2 cytopathic effect” value (shortened to “inhibition”) reads like this: (1 nM) 0.89%; (8.33 nM) 1%; (100 nM) 0.27%; (833.33 nM) 0.79%; (10000 nM) 2.63%.
Take `CCn1c(=O)c(-c2cc[nH]n2)cc2c(C)nc(N)nc21` [voxtalisib]: the “inhibition” value is 2.67% (1 nM); 3.03% (8.33 nM); 1.3% (100 nM); 0.46% (833.33 nM); -4.32% (10000 nM).
Regarding `O=C(c1ccccn1)c1cnn2c(-c3ccncc3)ccnc12` [ocinaplon], the “inhibition” value by setting is: (1 nM) 0.32%; (8.33 nM) -1.43%; (100 nM) -0.52%; (833.33 nM) -3.04%; (10000 nM) -0.62%.
`Cc1cccc(-c2n[nH]cc2-c2ccc3ncccc3n2)n1` [repsox]: the “inhibition” value was -0.69% (1 nM); 2.3% (8.33 nM); -2.26% (100 nM); -4.59% (833.33 nM); -4.62% (10000 nM).
As to `O=C(NCCN1CCC2(CC1)C(=O)NCN2c1cccc(F)c1)c1ccc(F)c(F)c1`, the “inhibition” value (1 nM) was 3.32%; the “inhibition” value (8.33 nM) was 2.54%; the “inhibition” value (100 nM) was 0.98%; the “inhibition” value (833.33 nM) is 1.22%; the “inhibition” value (10000 nM) was 22% (active).
The like results for `Cc1cc(=O)[nH]c(=S)[nH]1` [methylthiouracil] were, in that order, 0.85%, 2.29%, -0.49%, 1.73% and -0.31%.
As for `O=c1cc(-c2ccccc2)oc2cc(O)c(O)c(O)c12` [baicalein], the “inhibition” value is, setting by setting: (1 nM) 1.61%; (8.33 nM) 3.69%; (100 nM) -0.24%; (833.33 nM) -2.55%; (10000 nM) -5.11%.
For the molecule `NC(N)=Nc1nc(CSCC/C(N)=N/S(N)(=O)=O)cs1` [Famotidine], the “inhibition” value (1 nM) is 1.28%; the “inhibition” value (8.33 nM) is 0.44%; the “inhibition” value (100 nM) is -0.39%; the “inhibition” value (833.33 nM) is -0.03%; the “inhibition” value (10000 nM) is -0.45%.
As to `Cn1nc(C(C)(C)C)cc1C(=O)N[C@@H](Cc1cccc(Cl)c1)C(=O)NCC#N` [cathepsin-inhibitor-1], the “inhibition” value is, setting by setting: (1 nM) 0.51%; (8.33 nM) 1.86%; (100 nM) -0.47%; (833.33 nM) -5.37%; (10000 nM) -1.36%.
For `COc1cc(C(C)=O)ccc1OCCCN1CCC(c2noc3cc(F)ccc23)CC1` [iloperidone], in that order: -1.11%, -0.19%, 0.99%, -0.53% and -3.95%.
For `CCN1CCN(C(=O)N[C@@H](C(=O)N[C@@H]2C(=O)N3C(C(=O)O)=C(CSc4nnnn4C)CS[C@H]23)c2ccc(O)cc2)C(=O)C1=O` [cefoperazone], in that order: -0.37%, -0.65%, 0.99%, 3.89% and 2.57%.
Consider `c1ccc(-c2nn3c(c2-c2ccnc4cc(OCCN5CCOCC5)ccc24)CCC3)nc1`, for which the “inhibition” value is, setting by setting: (1 nM) -0.68%; (8.33 nM) 0.41%; (100 nM) 1.87%; (833.33 nM) -0.96%; (10000 nM) 0.94%.
For `O=C(O[C@H]1[C@H](OC(=O)c2cccnc2)[C@@H](OC(=O)c2cccnc2)[C@H](OC(=O)c2cccnc2)[C@@H](OC(=O)c2cccnc2)[C@H]1OC(=O)c1cccnc1)c1cccnc1` [inositol-hexanicotinate], the “inhibition” value (1 nM) was 2.01%; the “inhibition” value (8.33 nM) is 3.15%; the “inhibition” value (100 nM) was 2.82%; the “inhibition” value (833.33 nM) is 0.04%; the “inhibition” value (10000 nM) was 0.85%.
Turning to `CCCCNC(=O)NS(=O)(=O)c1ccc(C)cc1` [tolbutamide], the “inhibition” value was 0.11% (1 nM); 0.83% (8.33 nM); -0.09% (100 nM); 0.89% (833.33 nM); -0.3% (10000 nM).
The like results for `CCCCN1CCC(CNC(=O)c2c3n(c4ccccc24)CCCO3)CC1` [piboserod] were, in that order, -0.67%, 1.75%, 0.6%, -0.97% and 1.25%.
As to `CC(=O)N1CCC(C(=O)N(CCCN2CCC(Cc3ccc(C(N)=O)cc3)CC2)c2ccc(C)c(Cl)c2)CC1`, the “inhibition” value was 0.74% (1 nM); -0.02% (8.33 nM); -0.6% (100 nM); 0.17% (833.33 nM); 2.52% (10000 nM).
In the case of `O=C(O)C1CSCN1` (stereo not given) [timonacic], the “inhibition” value is -2.35% (1 nM); -1.08% (8.33 nM); 3.52% (100 nM); 10.6% (833.33 nM); 4.51% (10000 nM).
On to `CC[C@@H](C)Nc1cc(C(=O)N[C@H]2C[C@H]3CC[C@@H](C2)N3c2ccc(C(=O)C3CC3)cn2)c(C)cc1C(N)=O`, for which the “inhibition” value by setting is: (1 nM) 1.52%; (8.33 nM) 1.25%; (100 nM) -3.63%; (833.33 nM) 2.73%; (10000 nM) 1.28%.
Consider `N#C/C(=C1/SC[C@@H](c2ccc(Cl)cc2Cl)S1)n1ccnc1` [luliconazole], for which the “inhibition” value is, setting by setting: (1 nM) 1%; (8.33 nM) 1.92%; (100 nM) 2.17%; (833.33 nM) 1.1%; (10000 nM) 3.29%.
